Entries with a potency or affinity are not part of this list. Activity calls are given as the source filed them.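 Rule for the calls: active = compounds whose fitted half-maximal effective concentration for blocking dye efflux is below 100 µM; inactive = the rest.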
Target: Benomyl/methotrexate resistance protein (Candida albicans) (UniProt P28873)
Assay: CaMdr1 efflux pump inhibitor potency, dose response, singleplex, Cherry Pick2 set (AID 623992)
Conditions: S. cerevisiae AD/CaMDR1, Nile Red efflux, flow cytometry; series mostly up to 100 µM

Chain of Benomyl/methotrexate resistance protein (Candida albicans) (P28873 whole entry, looked up): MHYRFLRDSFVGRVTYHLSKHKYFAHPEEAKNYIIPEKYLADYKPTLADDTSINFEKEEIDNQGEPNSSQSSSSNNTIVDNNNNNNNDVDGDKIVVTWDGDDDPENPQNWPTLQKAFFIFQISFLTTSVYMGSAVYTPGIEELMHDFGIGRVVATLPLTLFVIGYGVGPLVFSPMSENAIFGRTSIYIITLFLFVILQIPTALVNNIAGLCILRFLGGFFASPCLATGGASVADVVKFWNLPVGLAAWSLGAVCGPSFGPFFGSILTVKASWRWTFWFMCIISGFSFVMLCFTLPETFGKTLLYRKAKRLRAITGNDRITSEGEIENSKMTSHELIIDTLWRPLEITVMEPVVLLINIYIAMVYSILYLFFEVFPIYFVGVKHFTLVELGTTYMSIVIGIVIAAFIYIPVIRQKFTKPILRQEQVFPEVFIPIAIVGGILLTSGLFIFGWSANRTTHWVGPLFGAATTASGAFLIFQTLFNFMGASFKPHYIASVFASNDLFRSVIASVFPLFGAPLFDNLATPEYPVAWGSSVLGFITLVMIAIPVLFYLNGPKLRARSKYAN

outcome, inactive:
COc1cccc(-c2sc3ccc(OC)cc3c2-c2ccc(OCCN3CCOCC3)cc2)c1
Cc1ccc(-c2c[n+](CC(=O)N3c4ccccc4Sc4ccccc43)c3n2CCC3)cc1
NC1=NC[C@H](Cc2ccccc2)N1CCCCC1CCCCC1
CCC(Cc1ccccc1)OC(=O)c1ccccc1C(=O)O (stereo not given)
CCCCNC(=O)C1CCC(CNc2nc(=S)[nH]c3ccccc23)CC1 (stereo not given)
Cc1cc(C(=O)NC2CC(C)(C)Cc3c2cnn3-c2ccc(F)cc2)no1 (stereo not given)
O=C(NC1CCCc2c1cnn2-c1ccccc1F)c1ccccn1 (stereo not given)
Cc1cccc(C2CC(c3ccccc3)=NN2c2ccc(S(N)(=O)=O)cc2)c1 (stereo not given)
COc1ccc(CCOC(=O)c2ccc(N)c([N+](=O)[O-])c2)cc1
Cc1cccc2sc(N(CCCN(C)C)C(=O)c3ccc(Cl)s3)nc12
CC(C)C(=O)N1CCC2(CC1)Oc1ccc(F)cc1C(=O)C21CC(c2ccc(Cl)cc2)=NO1 (stereo not given)
O=C(C1CCCN(c2ncnc3c2nc2n3CCCCC2)C1)N1CCN(c2cccc(Cl)c2)CC1 (stereo not given)
Cc1ccc(O)c(C(=O)c2cnc3c(c2)CN(C)C(=O)N3)c1
Cc1ccc(CNC(=O)C2CCC(CNc3nc(=S)[nH]c4ccccc34)CC2)cc1 (stereo not given)
Cc1ccc(O)c(C(=O)c2cnc3c(c2)CN(CCC(C)C)C(=O)N3)c1
C[C@H](CO)N1C[C@H](C)[C@@H](CN(C)S(=O)(=O)c2ccccc2)Oc2c(NC(=O)Nc3ccccc3)cccc2C1=O
C[C@@]12C(=O)Nc3ccc(Cl)cc3C(=O)N1[C@H]1c3cc(Cl)ccc3OC[C@@H]1[C@@H]2c1ccccc1
O=C(C[n+]1cc(-c2ccc(Cl)cc2)n2c1CCC2)N1c2ccccc2Sc2ccccc21
O=C(c1ccc2c(c1)OCO2)N1CCC2(CC1)Oc1ccc(F)cc1C(=O)C21CC(c2ccc(Cl)cc2)=NO1 (stereo not given)
CCCCCCCCCC[N+](C)(C)CC/C=C1/c2ccccc2Sc2ccc(Cl)cc21
COc1cc(OC)c2ccc(=O)oc2c1C(CCN1CCCCC1)c1ccc(N(C)C)cc1 (stereo not given)
COc1ccc(CNC(=O)C(C#N)c2nc3ccccc3nc2N2CCCC2)cc1 (stereo not given)
O=C(C[n+]1cc(-c2ccccc2)n2c1CCC2)N1c2ccccc2Sc2ccccc21
CC1CN(c2nc3ccccc3nc2C(C#N)C(=O)NCc2ccc3c(c2)OCO3)CC(C)O1 (stereo not given)
NS(=O)(=O)c1ccc(N2N=C(c3ccccc3)CC2c2ccccc2)cc1 (stereo not given)
NC1=NC[C@@H](Cc2ccc(O)cc2)N1CCCCC1CCCCC1
COc1ccc(CN2C(=O)C(C)Nc3ncnc(N4CCN(c5ccccc5)CC4)c32)cc1 (stereo not given)
COc1ccc(O)c(C(=O)c2cnc3c(c2)CN(C)C(=O)N3)c1
CC(C)C(=O)N1CCN(c2ccccc2NC(=O)c2ccc3c(c2)OCCO3)CC1
O=C(Nc1ccccc1)C1=C[C@@H](c2ccc(Br)cc2)C[C@@H](OCCCCO)O1

— PubChem BioAssay AID623992 (NMMLSC, 2012)
